{"source": "PubChem BioAssay (Tox21)", "note": "Inconclusive results are not listed. Values without a mark were called inactive. The source made the active and inactive calls. Calls follow the shape of the dose curve; as a rule, active = well fitted cell-killing curve with a large enough effect in the repeat runs; inconclusive = weak or mixed curves; inactive = no such curve, though single readings can be large or run the other way. % is scaled to controls: 0 for no effect and ±100 for the full control effect; potency is read from the fitted curve at half-maximal effect.", "data": [{"experiment": "qHTS assay for identifying genotoxic compounds that show differential cytotoxicity against isogenic chicken DT40 cell lines with known DNA damage response pathways - Rad54/Ku70 mutant cell line (AID 743015); also: nearly all actives have a fitted effect of over 60% in size", "details": "DT40 Rad54/Ku70 mutant viability, CellTiter-Glo, 40 h; series mostly up to 66.8 µM; activity change, negative = cytotoxicity: at the top concentration", "values": [{"compound": "CCCOC(=O)c1ccccc1O", "activity change, negative = cytotoxicity": "3.69%"}, {"compound": "CO/N=C(\\C(=O)N[C@@H]1C(=O)N2C(C(=O)O)=C(CSc3cnns3)CS[C@H]12)c1csc(N)n1", "activity change, negative = cytotoxicity": "9.05%"}, {"compound": "COC1=C(OC)C(=O)C(C/C=C(\\C)CC/C=C(\\C)CC/C=C(\\C)CC/C=C(\\C)CC/C=C(\\C)CC/C=C(\\C)CC/C=C(\\C)CC/C=C(\\C)CC/C=C(\\C)CCC=C(C)C)=C(C)C1=O", "activity change, negative = cytotoxicity": "13.5%"}, {"compound": "C=C(Nc1ccc(OCC)cc1)Nc1ccc(OCC)cc1", "Potency": "23.7 µM (active)"}, {"compound": "N[C@H](CO)C(=O)O", "activity change, negative = cytotoxicity": "0.78%"}, {"compound": "CCCCCCCCCCCCCC(=O)OCC(COP(=O)([O-])OCC[N+](C)(C)C)OC(=O)CCCCCCCCCCCCC", "note": "(centres undefined)", "activity change, negative = cytotoxicity": "1.11%"}, {"compound": "CC(C)(C)c1ccc2c(S(=O)(=O)O)c(C(C)(C)C)ccc2c1", "Potency": "inactive"}, {"compound": "O=C1c2ccccc2C(=O)C1c1ccc(F)cc1", "activity change, negative = cytotoxicity": "11.6%"}, {"compound": "N#Cc1c(N(CC(=O)O)CC(=O)O)sc(C(=O)O)c1CC(=O)O", "activity change, negative = cytotoxicity": "6.48%"}, {"compound": "CC(=O)Oc1cc(C(F)(F)F)ccc1C(=O)O", "activity change, negative = cytotoxicity": "7.69% [at 30.7 µM]"}, {"compound": "O=P(O)(O)CP(=O)(O)O", "activity change, negative = cytotoxicity": "5.88%"}, {"compound": "O=C1CC[C@@H](C(=O)N[C@H]2C[C@@H]2c2ccccc2)N1", "activity change, negative = cytotoxicity": "2.29%"}, {"compound": "CO[C@H]1C[C@H](O[C@H]2[C@H](C)[C@@H](O[C@@H]3O[C@H](C)C[C@H](N(C)C)[C@H]3O)[C@@H](C)C[C@]3(CO3)C(=O)[C@H](C)[C@@H](O)[C@@H](C)[C@@H](C)OC(=O)[C@@H]2C)O[C@@H](C)[C@@H]1O", "activity change, negative = cytotoxicity": "0.0748% [at 30.7 µM]"}, {"compound": "O=C(O)c1cc(O)c2c(c1)[C@H]([C@H]1c3cc(C(=O)O)cc(O)c3C(=O)c3c(O[C@@H]4O[C@H](CO)[C@@H](O)[C@H](O)[C@H]4O)cccc31)c1cccc(O[C@@H]3O[C@H](CO)[C@@H](O)[C@H](O)[C@H]3O)c1C2=O", "activity change, negative = cytotoxicity": "-7.52%"}]}]}
